Source: PubChem BioAssay
TDP1 block: inhibitors of human tyrosyl-DNA phosphodiesterase TDP1; recombinant TDP1, AlphaScreen DNA substrate cleavage; Potency, µM (titrated, usually from 130 µM), for inactives: at the top dose activity change, negative = inhibition, actives largely listed as inhibitors; 350,000 compounds, 0.28% hits; also: potency is read from the fitted curve at half-maximal effect; % is scaled to controls: 0 for no effect and ±100 for the full control effect; nearly all actives have a fitted effect of over 40% in size
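E. coli-derived human Tdp1, 1 nM final. Cpd preinc 15 min RT; substrate 15 nM final, 5 min RT; AS bead mix 10 ug/ml final, 10 min RT. Signal loss = tyrosine-FITC cleavage. No-enzyme wells = max signal.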
TDP1 cell noCPT: qHTS for Inhibitors of human tyrosyl-DNA phosphodiesterase 1 (TDP1): qHTS in cells in absence of CPT. Potency, µM (titrated, usually from 46.2 µM), inactives show top-dose activity change, negative = growth inhibition, actives largely listed as inhibitors. 420,000 compounds, 15% hits. DT40 Tdp1-/- hTDP1 cells, no CPT, ATP luminescence, 48 h; also: potency is read from the fitted curve at half-maximal effect; % is scaled to controls: 0 for no effect and ±100 for the full control effect; nearly all actives have a fitted effect of over 55% in size
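Chicken DT40 Tdp1-/- cells stably complemented with human TDP1 were seeded at 400 cells/well with DMSO in place of 20 nM camptothecin. After compound pinning, cells grew at least 48 hr at 37 °C; viability read by CellTiter-Glo luminescence.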
IL1B secr inh: inflammasome signaling inhibition, IL-1 beta readout | activity change, % at 57.5 µM | THP-1 LPS/ATP IL-1B secretion, AlphaLISA, 16 h; hits give low values | 360,000 compounds, 4.7% hits | AID 743279; in the data active = activity change below about -50%; inconclusive = mostly about -30% to -49%; also: % is scaled to controls: 0 for no effect and ±100 for the full control effect
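THP-1 cells pretreated 1 hr with compounds (up to 57.5 uM final), then stimulated with LPS (250 ng/mL final) plus ATP (1.25 mM final); secreted IL-1B measured by AlphaLISA after 16 hr, decreased signal indicating inhibition.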
HepG2 tox: counter-screen for TGF-b inhibitors: cytotoxicity in HepG2 cells. HepG2 CAGA-GFP viability, ATP luminescence, 18 h. Potency, µM (doses to about 46.1 µM), without a hit: top-dose activity change, negative = cytotoxicity, hits mostly cytotoxic. 410,000 compounds, 0.76% hits. AID 588856; also: potency is read from the fitted curve at half-maximal effect
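HepG2 CAGA-GFP cells (1000/well, DMEM with 1% FBS) received compound, then TGF-beta at 500 pg/mL final, and were incubated 18 hours at 37 degrees C. Viability was read by CellTiter-Glo luminescence. Media-only wells were set as complete cell-killing and DMSO as no toxicity.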
DT40 TDP1 CPT: growth inhibition of DT40 Tdp1-/-;hTDP1 cells with camptothecin (screen for TDP1 inhibitors). chicken DT40 Tdp1-/-;hTDP1 cells + 20 nM CPT, ATP luminescence, 48 h. Potency, µM (top dose mostly 46.2 µM), for the others: top-dose activity change, negative = growth inhibition, most hits filed as inhibitors. 420,000 compounds, 12% hits. AID 686979; also: potency is read from the fitted curve at half-maximal effect; % is scaled to controls: 0 for no effect and ±100 for the full control effect; nearly all actives have a fitted effect of over 55% in size
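Cell growth measured by CellTiter-Glo luminescence after a minimum 48 h, 37 C compound exposure with 20 nM CPT in Tdp1-knockout DT40 cells stably expressing hTDP1, seeded 400/well; qHTS titration format.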
TGFb SMAD3 inh: TGF-b pathway inhibition; HepG2 CAGA-GFP TGF-b/SMAD3 reporter, GFP fluorescence, 18 h; TGF-beta stimulated, 500 pg/mL final; Potency, µM (series often up to 46.1 µM), for inactives: at the top dose activity, negative = inhibition, actives largely listed as inhibitors; 410,000 compounds, 1.2% hits; AID 588855; also: potency is read from the fitted curve at half-maximal effect; % is scaled to controls: 0 for no effect and ±100 for the full control effect; nearly all actives have a fitted effect of over 65% in size
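Inhibition of TGF-beta-driven CAGA-GFP reporter expression in HEPG2 cells is measured by cellular GFP fluorescence after 18 h stimulation with 500 pg/mL recombinant TGF-beta in 1% FBS medium at 37 degrees C.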
* = called active by the depositor; ? = inconclusive; · = no result shown; [ ] = remark or other dose. A selection: hits, their analogues and other compounds. The true share with any hit is near 19%. Unless noted, calls follow the shape of the dose curve; as a rule, active = well fitted curve in the direction sought with a large enough effect; inconclusive = small, poorly fitted or top-dose-only effect, or another doubt; inactive = no such curve, though single readings can be large; an effect the other way counts as inactive or inconclusive.

SMILES	TDP1 block	TDP1 cell noCPT	IL1B secr inh	HepG2 tox	DT40 TDP1 CPT	TGFb SMAD3 inh
COc1ccc(NC(=O)/C(C#N)=C/c2ccc(C)o2)cc1	3%[12.3 µM]	?	·	-16%	-23%	5%
CCCOC(=O)c1ccc(NC(=O)c2cccc(S(=O)(=O)N3CCN(C(C)=O)CC3)c2)cc1	·	16µM*	-2	-2%	?	-2%
COC(=O)[C@]1(Cc2ccccc2)N[C@H](CN(C)C(=O)c2ccc(C(C)(C)C)cc2)[C@@H]2C(=O)N(Cc3ccccc3)C(=O)[C@@H]21	2%	21µM*	-6	3%	15µM*	2%
O=C1[C@H]2[C@H]3[C@H](O)[C@H](O)C/C(=N/OC[C@@H](O)COCc4ccco4)[C@@H]3CC[C@@H]2C(=O)N1c1cccc(Oc2ccccc2)c1	5%[21 µM]	·	·	·	·	·
Oc1ccccc1N1CCN(c2ncnc3scc(-c4ccccc4)c23)CC1	8%	23µM*	?	-22%	?	?
CCOC(=O)c1c(-c2ccccc2)c[nH]c1C	·	?	-11	-6%	-3%	-4%
O=C(c1ccc2c(=O)n(-c3ccccc3)c(=S)[nH]c2c1)N1CCN(c2ccccc2)CC1	0%[56.1 µM]	12µM*	24	-24%	15µM*	?
O=C1Nc2ccccc2N(O)N1c1ccc(Cl)cc1	2%	11%	0	-11%	17%	12%
C#CCNC(=O)C1=C[C@@H](c2ccc(Br)cc2)C[C@@H](OCCCCO)O1	3%	-14%	-6	1%	-9%	-2%
CC1CCCCN1C(=O)Cn1cnc2cc([N+](=O)[O-])ccc2c1=O (stereo not drawn)	1%	18µM*	66	2%	15µM*	-3%
COc1ccc(S(=O)(=O)Nc2cc3c(cc2N2CCOCC2)n(C)c(=O)n3C)cc1	5%	?	·	-29%	?	-2%
CCOCCCn1c(=S)[nH]c2cc(C(=O)N3CCN(c4ccccc4)CC3)ccc2c1=O	2%	-12%	29	-12%	?	-16%
COc1ccc(CN2CCN(C(=O)c3ccccc3C(=O)c3ccccc3)CC2)cc1OC	·	-19%	9	-6%	?	-9%
Cc1cccc(N2CCN(C(=O)CCNS(=O)(=O)c3ccc4c(c3)oc(=O)n4C)CC2C)c1 (stereo not drawn)	4%	?	7	1%	?	-1%
CCC(=O)N1CCc2cc(CNC(=O)Nc3ccc(OC)cc3OC)ccc21	7%	-8%	·	-2%	-7%	13%
C#CCOCCOCCOCCNc1nc(N2CCN(C(=O)CCCCCCCCCCNC(=O)Cn3cc(C[C@@H](C)O)nn3)CC2)nc(N2CCN(C(=O)CCCCCCCCCCNC(=O)[C@@H]([C@H](C)CC)n3cc(CCCCCN)nn3)CC2)n1	11%	5.8µM*	-105*	-113%	13µM*	10µM*
COc1ccc(C(=O)Nc2ccc(-c3nnc4n3CCCCC4)cc2)cc1OC	9%	13µM*	·	3%	13µM*	?
CCCCN(CCCC)Cc1cc(=O)oc2cc(OC)c(Cl)cc12	·	?	-4	-7%	?	-20%
COC(=O)c1c(-c2cccs2)csc1NC(=O)c1cc(OC)cc(OC)c1	-12%	?	·	-2%	16µM*	37%
O=C(NN1CCOCC1)c1cc(-c2cccs2)nc2ccccc12	3%	?	-5	-13%	-17%	-5%
Cc1ccc(-c2nnc(Nc3ccccc3)c3ccccc23)cc1S(=O)(=O)NCc1nc2ccccc2[nH]1	·	?	·	2%	?	?
COc1ccccc1NC(=S)NC(NC(=O)CC(C)C)C(Cl)(Cl)Cl (stereo not drawn)	0%	?	16	-26%	?	-13%
COC(=O)N1C(=O)[C@@](c2ccc(OC)cc2)(C(C)C)N1C(=O)OC	·	?	-101*	-20%	?	?
